Screening data (PubChem BioAssay)
Most compounds without a hit are left out; they make up all but 19% or so of the library.
IL1B secr inh – blocks inflammasome-driven IL-1 beta release; THP-1 LPS/ATP IL-1B secretion, AlphaLISA, 16 h; stronger effect = lower value; activity change, % at 57.5 µM; hit rate 4.7% among 360,000; AID 743279; in the data active = activity change below about -50%; inconclusive = mostly about -30% to -49%
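Secreted IL-1B measured by AlphaLISA bead assay after 16 h compound exposure of THP-1 cells; compounds (final up to 57.5 uM) added 1 h before LPS (250 ng/mL) and ATP (1.25 mM) stimulation; lower signal means less secretion.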
HT1080 IDH1KD tx – HT-1080 IDH1 knockdown cell toxicity (counter line); HT-1080 IDH1 knockdown viability, ATP luminescence, 48 h; Potency, µM (titrated, usually from 46.1 µM), for inactives: at the top dose activity, negative = toxicity, actives largely listed as cytotoxic; hit rate 2% among 360,000; AID 686971;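 note: potency is the fitted concentration of half-maximal effect; 0% = DMSO wells and -100% = cell-free medium wells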
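IDH1KD HT-1080 cells, 750/well, RPMI + 5% FBS; compound pinned after 2 h settling; 48 h, 37 °C; CellTiter-Glo luminescence; % activity normalised to DMSO and no-cell wells; curves fitted, classed by r2 and efficacy.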
TDP1 cell noCPT – qHTS for Inhibitors of human tyrosyl-DNA phosphodiesterase 1 (TDP1): qHTS in cells in absence of CPT. DT40 Tdp1-/- hTDP1 cells, no CPT, ATP luminescence, 48 h. Potency, µM (highest dose often 46.2 µM), without a hit: at the highest dose activity change, negative = growth inhibition, usual class: inhibitors. hit rate 15% among 420,000. AID 686978, 2013; note: potency is the fitted concentration of half-maximal effect; nearly all actives have a fitted effect of over 55% in size
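DT40 Tdp1-/-;hTDP1 cells, no CPT (DMSO vehicle only), 400 cells/well; compounds pin-transferred; ≥48 hr, 37 °C; CellTiter-Glo 30 min RT dark, luminescence read.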
HT1080NT lethal – kills 2HG-producing HT-1080-NT fibrosarcoma cells; HT-1080-NT fibrosarcoma viability, CellTiter-Glo ATP luminescence, 48 h; Potency, µM (series often up to 46.1 µM), for the others: at the top dose activity, negative = less viability, usual class: cytotoxic; hit rate 1.6% among 360,000; AID 686970;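 note: NT is the 2HG producing partner of a matched IDH1 knockdown line; potency is the fitted concentration of half-maximal effect; 0% = DMSO-treated cells and -100% = media-only wells without cells; nearly all actives have a fitted effect of over 55% in size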
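A 48-hour cytotoxicity screen used HT-1080-NT cells plated 2 hours before compound delivery. ATP-based CellTiter-Glo luminescence measured viability, normalized to DMSO and no-cell controls.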
TDP1 cell CPT – DT40-hTDP1 cell growth loss with CPT | chicken DT40 Tdp1-/-;hTDP1 cells + 20 nM CPT, ATP luminescence, 48 h | Potency, µM (doses to about 46.2 µM), for the others: at the top dose activity change, negative = growth inhibition, most hits filed as inhibitors | hit rate 12% among 420,000 | AID 686979; note: potency is the fitted concentration of half-maximal effect; nearly all actives have a fitted effect of over 55% in size
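Chicken DT40 Tdp1-/- cells complemented with human TDP1, 400 cells/well, exposed to compounds plus 20 nM camptothecin for at least 48 h at 37 C; viability read as ATP content by CellTiter-Glo luminescence.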
Numbers without * were called inactive; ? = inconclusive; . = not tested or not shown; [ ] = remark or other dose. Unless noted, calls come from the whole dose curve; as a rule, active = well fitted curve in the direction sought with a large enough effect; inconclusive = small, poorly fitted or top-dose-only effect, or another doubt; inactive = no such curve, though single readings can be large; an effect the other way counts as inactive or inconclusive. Unless noted, % is set by controls: 0 for no effect and ±100 for the full control effect.

SMILES	IL1B secr inh	HT1080 IDH1KD tx	TDP1 cell noCPT	HT1080NT lethal	TDP1 cell CPT
COc1cc(/C=C2/SC(=NCc3ccccc3)N(Cc3ccccc3)C2=O)ccc1O	-2.8	?	?	?	?
O=C(COc1ccc2c(-c3ccccc3)cc(=O)oc2c1)Nc1ccc(CCO)cc1	0.6	?	7.31µM*	-13.6%	8.2µM*
CCCCn1nnnc1C(c1cc2ccccc2o1)N1CCN(c2cc(C)nc3ccccc23)CC1 (configuration not stated)	-24.3	?	?	18.4µM*	?
O=C1CCC(=O)O1	-53.5*	0.2%	5.2%	4.1%	-0.5%
Cc1sc2ncn(CC(=O)N3CCN(c4cccc(Cl)c4)CC3)c(=O)c2c1S(=O)(=O)N1CCC(C)CC1	.	.	23.1µM*	.	?
COc1ccc(S(=O)(=O)NCCc2ccccc2)cc1	15.0	-3.3%	-14.1%	-13.7%	-2.8%
CC1(c2nc3ccccc3[nH]2)CCC(=O)N1C1CC1 (configuration not stated)	34.5	10.3%	15.6%	26.8%	7.4%
Cc1ccc(C(=O)N/N=C\c2ccccc2[N+](=O)[O-])cn1	3.0	12.4%	14.1%	4.4%	-0.9%
COc1ccc(OCC(=O)N2CCc3c([nH]c4ccccc34)C2c2ccccn2)cc1 (configuration not stated)	-17.3	-2.4%	?	-3.4%	?
CN(CC(=O)Nc1cc(S(=O)(=O)N2CCCC2)ccc1Cl)Cc1cccs1	0.0	-3.9%	16.4µM*	-12.4%	?
CC(=O)SC1CC(=O)C=C2CCC3C4CCC(=O)OC4(C)CCC3C21C (configuration not stated)	-13.0	4.0%	-10.9%	7.8%	14.8%
COc1ccc2cc(C(c3nnnn3C3CCCC3)N3CCc4ccccc4C3)c(=O)[nH]c2c1 (configuration not stated)	-28.0	-2.4%	18.4µM*	-23.9%	?
COCC(=O)N1CCC2(CC1)CCN(c1ccc(-c3ccccc3)cc1)CC2	.	.	0.206µM*	.	?
CC[C@]12c3[nH]c4cc(-c5ccco5)ccc4c3CCN1C(=O)[C@@H](CC(=O)NC/C=C(\C)CCC=C(C)C)C[C@@H]2C(=O)N1CCN(C(=O)c2ccco2)CC1	?	?	20.6µM*	-20.3%	?
Cc1cc(=O)oc2c1ccc1oc(/C(=N/O)c3ccccc3)c(C)c12	-74.1*	?	25.9µM*	?	20.6µM*
COc1ccc(-c2cc(C)no2)cc1S(=O)(=O)Nc1cccc(C)c1	10.8	?	-25.9%	-18.0%	-8.8%
Cc1cc(C)n2c(NC3CCCC3)c(-c3cccnc3)nc2n1	6.7	8.3%	-14.6%	7.4%	-8.0%
O=C1[C@H]2[C@@H](c3ccc(C(F)(F)F)cc3)N[C@]3(CCCN(Cc4ccc(C(F)(F)F)cc4)C3=O)[C@H]2C(=O)N1Cc1ccccc1	?	?	18.4µM*	-16.8%	18.4µM*
COc1ccc(OC)c(NC(=O)C2(C)CCN2C(=O)C2(c3ccccc3)CCCC2)c1 (configuration not stated)	2.0	-13.7%	23.1µM*	-22.6%	?
CCOC(=O)C1(C)CCN1C(=O)c1ccc(F)c(Cl)c1 (configuration not stated)	16.0	14.0%	-15.9%	20.5%	-29.7%
CCOC(=O)c1cc2c(C)n(-c3ccc(OCC)cc3)c(C)c2ccc1=O	-18.6	-18.8%	14.6µM*	-19.4%	25.9µM*
Cc1ncc2c(c1CNS(=O)(=O)N(C)C)CCN(C(=O)c1ccc(F)cc1Cl)C2	.	.	-12.6%	.	0.9%[9.04 µM]
CCC(CO)Nc1ccn2nc(-c3cccs3)cc2n1 (configuration not stated)	-50.1*	0.0%	-25.6%	22.1%	-21.4%
COc1ccc(-c2onc(C)c2C)cc1S(=O)(=O)Nc1cc(Cl)ccc1C	.	.	3.66µM*	.	3.66µM*
Cc1ccccc1OCC(=O)NCCc1nc2ccccc2[nH]1	12.8	3.7%	?	-0.4%	-23.1%
SMILES	IL1B secr inh	HT1080 IDH1KD tx	TDP1 cell noCPT	HT1080NT lethal	TDP1 cell CPT
CC(C)N(Cc1nc(COc2ccccc2)no1)Cc1nccn1C	-0.7	-1.5%	-9.4%	-4.4%	-6.7%
O=C(N/N=C/c1ccc2c(c1)OCO2)c1cc(-c2ccccc2Cl)nc2ccccc12	24.3	10.0%	-7.3%	-1.2%	2.4%
Cc1nn(-c2ccccc2)c(Cl)c1/C=N/Nc1nc2ccccc2n1C	6.2	?	14.6µM*	-29.2%	25.9µM*
COc1ccc(/C=C2\SC(=S)N(CC(=O)N3CCN(C)CC3)C2=O)cc1	-19.4	-6.4%	20.6µM*	-0.4%	?
Cc1cccc(NC(=O)C2CCCN(S(=O)(=O)c3ccc4c(c3)oc(=O)n4C)C2)c1C (configuration not stated)	.	.	-27.2%	.	-5.3%
CC1CN(C(=O)N2c3ccccc3Sc3ccccc32)CC(C)O1 (configuration not stated)	-1.1	-27.4%	11.6µM*	-19.4%	11.6µM*
CSc1nnc2c3cc(C)ccc3n(Cc3ccccc3)c2n1	24.7	-11.8%	11.6µM*	-5.6%	?
Cc1csc2ncnc(N3CCN(C(=S)Nc4ccc(F)cc4F)CC3)c12	-13.5	-10.0%	14.6µM*	-13.6%	?
COC(=O)c1cccc(CC2(C)C(=O)Nc3cc(-c4ccccc4Cl)ccc32)c1 (configuration not stated)	-13.1	?	?	?	16.4µM*
O=C(COc1ccc(Br)cc1Cl)N1CCN(c2ccccn2)CC1	-10.8	26.4%	-7.4%	20.6%	-1.3%
COc1cc(C(=O)O/N=C2\CCCc3c2ccc(OC)c3[N+](=O)[O-])cc(OC)c1OC	-3.7	-0.9%	3.26µM*	-3.8%	10.3µM*
CCOCCCNC(=S)Nc1ccc2nc(N3CCOCC3)cc(C)c2c1	-12.0	0.6%	?	1.3%	-23.3%
CCC(C)(C)n1nnnc1C(c1cc2ccc(OC)cc2[nH]c1=O)N1CCCCC1 (configuration not stated)	-20.9	-0.2%	?	0.2%	?
Cn1c(=NC(=O)CCl)sc2ccccc21	-120.2*	6.51µM*	4.11µM*	5.8µM*	2.59µM*
CCOC(=O)c1noc2ncnc(NCc3ccccc3OC)c12	.	.	-15.6%	.	?
C[C@H](CO)N1C[C@H](C)[C@@H](CN(C)C(=O)CC2CC2)Oc2cc(Br)ccc2S1(=O)=O	20.7	9.6%	20.6µM*	1.0%	?
COc1cccc(/C=N/NC(=O)CNC(=O)C(c2ccccc2)c2ccccc2)c1O	76.7	?	5.8µM*	?	7.31µM*
Cc1ccc(NC(=O)Cn2cnc(C(=O)Nc3ccc(C)c(C)c3)n2)cc1C	47.6	8.1%	-4.5%	12.4%	12.9%
CC12CCC(=O)N1C(C(=O)Nc1ccc(S(=O)(=O)N3CCCCC3)cc1)CS2 (configuration not stated)	0.5	0.8%	-4.2%	1.9%	-13.0%
CN(C)c1ccc(C(CNC(=O)c2cccs2)N(C)C)cc1 (configuration not stated)	-8.8	-5.4%	?	-2.1%	?
O=C(COC(=O)c1ccccc1O)Nc1cccc2ccccc12	-7.4	-4.2%	10.8%	-4.2%	-16.4%
